Source: PubChem BioAssay (NCATS)
Values joined by “and” are separate entries in the source; they are usually repeats but may differ in a detail not shown here. Equal entries are not always repeated. Records with an inconclusive call do not appear. Active and inactive are the calls of the source. Unless noted, the call rests on the fitted dose curve; in most records, active means well fitted curve in either direction with a large enough effect (not every such curve was filed as active); inconclusive means small, poorly fitted or top-dose-only effect, or another doubt; inactive means flat fitted curve, though single readings scatter.

Key:
[1] = target: Lysosomal acid glucosylceramidase (Homo sapiens) (UniProt P04062); test: Glucocerebrosidase-p2 (AID 348; in the data active means potency below about 10 µM; further: potency means the concentration at half of the fitted maximal effect); conditions: purified GBA, blue fluorogenic substrate, 40 min
Chain of Lysosomal acid glucosylceramidase (Homo sapiens) (P04062 whole entry, looked up): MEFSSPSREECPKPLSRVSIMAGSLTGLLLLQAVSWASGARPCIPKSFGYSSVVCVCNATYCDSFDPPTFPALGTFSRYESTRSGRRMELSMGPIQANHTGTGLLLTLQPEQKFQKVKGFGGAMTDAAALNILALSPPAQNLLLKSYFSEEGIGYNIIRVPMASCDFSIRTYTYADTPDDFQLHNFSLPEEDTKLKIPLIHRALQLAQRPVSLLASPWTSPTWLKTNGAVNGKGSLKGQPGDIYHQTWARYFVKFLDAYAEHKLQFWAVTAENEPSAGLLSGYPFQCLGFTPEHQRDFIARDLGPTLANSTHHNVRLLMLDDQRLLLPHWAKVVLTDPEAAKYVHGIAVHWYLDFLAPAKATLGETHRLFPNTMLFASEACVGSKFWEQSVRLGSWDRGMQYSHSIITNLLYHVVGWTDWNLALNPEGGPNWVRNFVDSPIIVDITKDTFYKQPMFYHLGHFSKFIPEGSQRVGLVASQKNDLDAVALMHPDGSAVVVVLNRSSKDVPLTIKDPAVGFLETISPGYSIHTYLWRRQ
Outline: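 Normal human glucocerebrosidase (0.2 nM) with blue fluorogenic substrate (80 uM final) in citrate/phosphate pH 5.9 with 10mM sodium taurocholate, 0.01% tween-20; 40 min RT, NaOH/glycine stop; fluorescence Ex 365/Em 440; AC50 from a titration from 0.6 nM upwards.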

[2] = AP1 Signaling Pathway (AID 357); conditions: ME-180 AP-1-bla reporter, EGF-induced, beta-lactamase ratio, 5 h;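 further: ME-180 reporter cells stimulated with EGF at its EC50 level; on the % scale 0 is the no-effect control and ±100 the full control effect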
Outline: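 Cells are seeded overnight, exposed to compound titrations and an EC50 level of EGF for 5 hours at 37 °C, then loaded with CCF4 dye for 2.5 hours. Beta-lactamase activity under the AP-1 element is read as a blue/green ratio.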

[3] = target: Cytochrome P450 1A2 (Homo sapiens) (UniProt P05177); test: p450-cyp1a2 (AID 410; calls by dose curve; further: potency means the concentration at half of the fitted maximal effect;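 on activity change, negative = inhibition: -100% = full effect of reference inhibitor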); conditions: recombinant CYP1A2, luciferin-ME demethylation, luminescence; series mostly up to 25.6 µM
Chain of Cytochrome P450 1A2 (Homo sapiens) (P05177 whole entry, looked up): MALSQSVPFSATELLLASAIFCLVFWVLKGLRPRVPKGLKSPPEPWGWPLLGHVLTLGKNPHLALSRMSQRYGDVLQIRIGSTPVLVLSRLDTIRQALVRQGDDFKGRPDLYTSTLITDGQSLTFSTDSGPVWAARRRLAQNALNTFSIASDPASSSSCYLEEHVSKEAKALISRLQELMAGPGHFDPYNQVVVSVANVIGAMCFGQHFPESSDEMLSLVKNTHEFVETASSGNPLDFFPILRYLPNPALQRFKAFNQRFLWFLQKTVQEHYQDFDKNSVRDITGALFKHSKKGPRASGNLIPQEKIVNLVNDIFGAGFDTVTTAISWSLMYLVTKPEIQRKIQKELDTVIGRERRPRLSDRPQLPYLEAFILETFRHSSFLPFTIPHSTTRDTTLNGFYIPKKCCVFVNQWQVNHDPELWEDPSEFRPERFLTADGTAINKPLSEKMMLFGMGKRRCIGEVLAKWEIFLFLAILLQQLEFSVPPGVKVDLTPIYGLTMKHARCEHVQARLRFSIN
Outline: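 20nM CYP1A2, 100uM Luciferin-ME (=Km), 100mM KPO4; cpd 10 min RT; +NADPH regen, 60 min RT; stop/detect 20 min; luminescence. Normalized to furafylline 57 uM = full inhibition.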

[4] = Stat Signaling Pathway (AID 446); conditions: ME-180 (cervical carcinoma) SIE beta-lactamase reporter, IL-6 stimulated, 5 h;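 further: ME-180 cervical cancer cells given 40 pM IL-6 alongside compound; SIE-controlled beta-lactamase reporter measured as 460/530 nm FRET emission ratio; on the % scale 0 is the no-effect control and ±100 the full control effect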
Outline: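 Compound effects on IL-6-induced STAT reporter activity were measured in ME-180 cells. After overnight culture, cells were co-treated with 40 pM IL-6 for 5 hrs before beta-lactamase substrate loading at room temperature.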

[5] = NFAT Signaling Pathway (AID 444); conditions: Jurkat NFAT-bla M1, carbachol, beta-lactamase ratio, 5 h;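 further: carbachol stimulus at about its EC50 of 1 µM final; on the % scale 0 is the no-effect control and ±100 the full control effect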
Outline: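 Jurkat cells with NFAT-driven β-lactamase reporter and co-expressed M1 receptor, stimulated with carbachol (final 1 uM, ~EC50), compound titration, 5 h at 37 °C. CCF4 loaded 1 h at RT; 460/530 nm ratio gave %activity and AC50.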

[6] = Cell Viability - BJ (AID 421; calls by dose curve;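 further: potency means the concentration at half of the fitted maximal effect; cells exposed to compound for 40 hours at 37 °C before readout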); conditions: BJ fibroblast viability, qHTS
Outline: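 Luminescent ATP signal (CellTiter-Glo, 20 min at room temperature) served as the read-out of viable BJ cells after 40 hours of compound treatment. Responses were scaled between DMSO and 100 uM tamoxifen, and AC50 values were obtained by Hill modeling.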

[7] = Cell Viability - Hek293 (AID 427;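 active means compounds whose dose-response curve shows a full or clear partial loss of cell viability, called from curve shape rather than a numeric limit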;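 further: potency means the concentration at half of the fitted maximal effect; cells exposed to compound for 40 hours at 37 °C before reading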); conditions: qHTS
Outline: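 Luminescent ATP read-out (CellTiter-Glo, 20 min RT) after 40 hr compound exposure at 37 °C in complete medium. Signal normalized to DMSO (basal) and 100 uM tamoxifen (100% inhibition); concentration-response fitted with the standard Hill equation to give AC50.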

[8] = Cell Viability - HepG2 (AID 433; calls by dose curve;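 further: potency means the concentration at half of the fitted maximal effect; potency for ATP loss meaning cytotoxicity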); conditions: qHTS
Outline: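 In this qHTS format, a 40 h, 37 °C compound incubation of HepG2 cells in complete medium precedes a 20 min CellTiter-Glo step at room temperature. Tamoxifen and doxorubicin serve as positive controls; Hill-equation fits yield AC50.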

[9] = Cell Viability - MRC5 (AID 434; calls by dose curve;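 further: potency means the concentration at half of the fitted maximal effect; cells exposed to compound for 40 hours at 37 °C; potency reflects cytotoxicity seen as loss of intracellular ATP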); conditions: MRC5 lung fibroblast viability, qHTS
Outline: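 ATP luminescence read-out (CellTiter-Glo, 20 min RT) after 40 hr, 37 °C compound exposure of 1500 MRC5 cells/well. Data normalized to DMSO (basal) and 100 uM tamoxifen (100% inhibition); AC50 from standard Hill equation.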

[10] = Cell Viability - SK-N-SH (AID 435; calls by dose curve;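 further: potency means the concentration at half of the fitted maximal effect; compound exposure lasted 40 h at 37 °C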); conditions: SK-N-SH neuroblastoma cell viability qHTS
Outline: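 Human neuroblastoma line, 40 h exposure at 37 °C, ATP quantified via luciferase luminescence; DMSO and 100 uM tamoxifen define 0 and 100% inhibition for AC50 fitting.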

CN(C)CC/C=C1\c2ccccc2Sc2ccc(Cl)cc21
inactive: Potency [1] > 11.4 µM | activity change, negative = inhibition ([2]; at 7.69 µM (top of the series)) 20.4% | activity, negative = inhibition ([4]; at 7.69 µM (top of the series)) -3.4% | activity, negative = inhibition ([4]; at 17.2 µM (top of the series)) -6.29%
active: Potency [3] 1.58 µM and 3.98 µM

COc1c2occc2c(OC)c2c(=O)cc(C)oc12
inactive: activity change, negative = inhibition ([2]; at 17.2 µM (top of the series)) 4.61% and -2.27% | activity change, negative = inhibition ([5]; at 17.2 µM (top of the series)) 4.03% and 8.21% | activity, negative = inhibition ([4]; at 17.2 µM (top of the series)) 7.57% and -1.58%
active: Potency [3] 0.02 µM

CCN(CCCc1ccccc1)CCCc1ccccc1
active: Potency [3] 3.98 µM | activity change, negative = inhibition ([5]; at 17.2 µM (top of the series)) -87%
inactive: activity change, negative = inhibition ([2]; at 17.2 µM (top of the series)) 18.6% and 13.2% | activity, negative = inhibition ([4]; at 17.2 µM (top of the series)) 13.6% and 2.48%

COc1cccc2c1C(=O)c1c(O)c3c(c(O)c1C2=O)C[C@@](O)(C(C)=O)C[C@@H]3O[C@H]1C[C@H](N)[C@H](O)[C@H](C)O1
active: activity change, negative = inhibition ([2]; at 17.2 µM (top of the series)) -116% | Potency [3] 31.6 µM | Potency [6] 4.61 µM | Potency [7] 0.00723 µM | Potency [8] 49.7 µM | Potency [9] 19.5 µM | Potency [10] 0.0141 µM | activity change, negative = inhibition ([5]; at 17.2 µM (top of the series)) -129% | activity, negative = inhibition ([4]; at 17.2 µM (top of the series)) -103%

NCCc1ccn[nH]1
inactive: activity change, negative = inhibition ([2]; at 17.2 µM (top of the series)) 2.73% | Potency [3] | activity change, negative = inhibition ([5]; at 17.2 µM (top of the series)) -6.22% | activity, negative = inhibition ([4]; at 17.2 µM (top of the series)) 4.55%

C[C@H](O)C(=O)Nc1c(I)c(C(=O)NC(CO)CO)c(I)c(C(=O)NC(CO)CO)c1I
inactive: activity change, negative = inhibition ([2]; at 17.2 µM (top of the series)) 11.2% | Potency [3] | activity change, negative = inhibition ([5]; at 17.2 µM (top of the series)) 3.52% | activity, negative = inhibition ([4]; at 17.2 µM (top of the series)) -2.21%

Oc1ccc(O)cc1
inactive: activity change, negative = inhibition ([2]; at 38 µM (top of the series)) -22.8% | Potency [3] | Potency [6] > 92 µM | Potency [8] > 92 µM | Potency [9] > 92 µM | activity change, negative = inhibition ([5]; at 38 µM (top of the series)) -5.74% | activity, negative = inhibition ([4]; at 38 µM (top of the series)) 3.99%

CC(C)(C(=O)c1cccnc1)c1cccnc1
active: Potency [3] 12.6 µM
inactive: activity change, negative = inhibition ([2]; at 17.2 µM (top of the series)) 1.77% | activity change, negative = inhibition ([5]; at 17.2 µM (top of the series)) -2.38% | activity, negative = inhibition ([4]; at 17.2 µM (top of the series)) -5.5%

O=C(CCCN1CCC(O)(c2ccc(Br)cc2)CC1)c1ccc(F)cc1
active: Potency [3] 5.01 µM
inactive: activity change, negative = inhibition ([2]; at 17.2 µM (top of the series)) 13.1% | activity change, negative = inhibition ([5]; at 17.2 µM (top of the series)) -24.7% | activity, negative = inhibition ([4]; at 17.2 µM (top of the series)) 1.5%

CC(=O)N(O)CCCCCNC(=O)CCC(=O)N(O)CCCCCNC(=O)CCC(=O)N(O)CCCCCN
inactive: activity change, negative = inhibition ([2]; at 17.2 µM (top of the series)) -6.04% | Potency [3] | activity, negative = inhibition ([4]; at 17.2 µM (top of the series)) 10.3%

CCOC(=O)n1ccn(C)c1=S
inactive: activity change, negative = inhibition ([2]; at 17.2 µM (top of the series)) 13.2% | activity change, negative = inhibition ([5]; at 17.2 µM (top of the series)) -13.3% | activity, negative = inhibition ([4]; at 17.2 µM (top of the series)) 4.14%
active: Potency [3] 12.6 µM

N[C@@H](Cc1cnc[nH]1)C(=O)O
inactive: activity change, negative = inhibition ([2]; at 38 µM (top of the series)) 2.79% | Potency [3] | activity change, negative = inhibition ([5]; at 38 µM (top of the series)) -0.542% | activity, negative = inhibition ([4]; at 38 µM (top of the series)) 27.2%

Oc1ccc(Cl)cc1Sc1cc(Cl)ccc1O
active: Potency [3] 3.98 µM
inactive: Potency [1] > 11.4 µM | activity change, negative = inhibition ([2]; at 7.69 µM (top of the series)) -7.34%

Cc1cc(N)c2cc(NC(=O)Nc3ccc4nc(C)cc(N)c4c3)ccc2n1
inactive: Potency [1] > 11.4 µM | activity change, negative = inhibition ([2]; at 7.69 µM (top of the series)) 14% | Potency [3] | activity, negative = inhibition ([4]; at 7.69 µM (top of the series)) -4.38%

C[N+]1(CCCCC[N+]2(C)CCCC2)CCCC1
inactive: activity change, negative = inhibition ([2]; at 17.2 µM (top of the series)) 5.75% | activity change, negative = inhibition ([2]; at 38 µM (top of the series)) 7.2% | activity, negative = inhibition ([4]; at 17.2 µM (top of the series)) 14.2% | activity, negative = inhibition ([4]; at 38 µM (top of the series)) 0.841%

COc1cc(-c2ccc(=O)[nH]n2)ccc1OC(F)F
inactive: activity change, negative = inhibition ([2]; at 17.2 µM (top of the series)) -8.42% | activity change, negative = inhibition ([2]; at 38 µM (top of the series)) 17.6% | activity, negative = inhibition ([4]; at 17.2 µM (top of the series)) 0.425% | activity, negative = inhibition ([4]; at 38 µM (top of the series)) -14.4%
active: Potency [3] 10 µM and 5.01 µM and 2.51 µM

CNCCC=C1c2ccccc2CCc2ccccc21
inactive: activity change, negative = inhibition ([2]; at 7.69 µM (top of the series)) -6.8% | activity change, negative = inhibition ([2]; at 17.2 µM (top of the series)) 15.1% and 18.2% | activity change, negative = inhibition ([2]; at 38 µM (top of the series)) 16.2% | activity, negative = inhibition ([4]; at 7.69 µM (top of the series)) -5.09% | activity, negative = inhibition ([4]; at 17.2 µM (top of the series)) -1.99% and -5.78% | activity, negative = inhibition ([4]; at 38 µM (top of the series)) -27.8%
active: Potency [3] 25.1 µM | activity change, negative = inhibition ([5]; at 7.69 µM (top of the series)) -80.1% | activity change, negative = inhibition ([5]; at 17.2 µM (top of the series)) -86.8%
